# Assay outcomes from PubChem BioAssay.
# Many of the other results were omitted from the sample, so hits are more common in it than they were.
# HT1080-NT tox = kills 2HG-producing HT-1080-NT fibrosarcoma cells; HT-1080-NT fibrosarcoma viability, CellTiter-Glo ATP luminescence, 48 h; Potency, µM (top dose mostly 46.1 µM), usual class: cytotoxic; 360,000 tested, 1.6% active; AID 686970;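 further: NT is the 2HG producing partner of a matched IDH1 knockdown line; nearly all actives have a fitted effect of over 55% in size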
#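 Viability of the 2HG-overproducing fibrosarcoma line after 48 hours of compound exposure at 37 degrees C was determined by luminescence with CellTiter-Glo, and concentration-effect curves were then fitted and categorized.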
# HT1080 IDH1KD tx = toxicity to HT-1080 IDH1 knockdown cells (counter line); 360,000 tested, 2% active; Potency, µM (series often up to 46.1 µM), most hits filed as cytotoxic; HT-1080 IDH1 knockdown viability, ATP luminescence, 48 h; AID 686971
#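 % activity derives from luminescence (CellTiter-Glo), normalised to DMSO and no-cell wells. HT-1080-IDH1KD cells, 750/well, had 48 h compound exposure at 37 °C.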
# TDP1 cell noCPT = qHTS for Inhibitors of human tyrosyl-DNA phosphodiesterase 1 (TDP1): qHTS in cells in absence of CPT; 420,000 tested, 15% active; DT40 Tdp1-/- hTDP1 cells, no CPT, ATP luminescence, 48 h; Potency, µM (highest dose often 46.2 µM), actives largely listed as inhibitors; further: nearly all actives have a fitted effect of over 55% in size
#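 Readout: luminescence from CellTiter-Glo after 30 min in the dark at RT. Cells: DT40 Tdp1-/- with stable hTDP1, 400/well. Exposure: compounds alone, ≥48 hr, 37 °C.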
# IL-1B inflam inh = inflammasome signaling inhibition, IL-1 beta readout; activity change, % at 57.5 µM; AID 743279; THP-1 LPS/ATP IL-1B secretion, AlphaLISA, 16 h; active compounds read low; 360,000 tested, 4.7% active; in the data active means activity change below about -50%; inconclusive means mostly about -30% to -49%
#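 Secreted IL-1B measured by AlphaLISA bead assay after 16 h compound exposure of THP-1 cells; compounds (final up to 57.5 uM) added 1 h before LPS (250 ng/mL) and ATP (1.25 mM) stimulation; lower signal means less secretion.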
# 12-LOX inh = blocks human arachidonate 12S-lipoxygenase; P18054; purified 12hLO, xylenol orange hydroperoxide absorbance; Potency, µM (top dose mostly 108 µM), most hits filed as inhibitors; 580,000 tested, 1.1% active; AID 1671190
# Target sequence (P18054 whole entry, looked up): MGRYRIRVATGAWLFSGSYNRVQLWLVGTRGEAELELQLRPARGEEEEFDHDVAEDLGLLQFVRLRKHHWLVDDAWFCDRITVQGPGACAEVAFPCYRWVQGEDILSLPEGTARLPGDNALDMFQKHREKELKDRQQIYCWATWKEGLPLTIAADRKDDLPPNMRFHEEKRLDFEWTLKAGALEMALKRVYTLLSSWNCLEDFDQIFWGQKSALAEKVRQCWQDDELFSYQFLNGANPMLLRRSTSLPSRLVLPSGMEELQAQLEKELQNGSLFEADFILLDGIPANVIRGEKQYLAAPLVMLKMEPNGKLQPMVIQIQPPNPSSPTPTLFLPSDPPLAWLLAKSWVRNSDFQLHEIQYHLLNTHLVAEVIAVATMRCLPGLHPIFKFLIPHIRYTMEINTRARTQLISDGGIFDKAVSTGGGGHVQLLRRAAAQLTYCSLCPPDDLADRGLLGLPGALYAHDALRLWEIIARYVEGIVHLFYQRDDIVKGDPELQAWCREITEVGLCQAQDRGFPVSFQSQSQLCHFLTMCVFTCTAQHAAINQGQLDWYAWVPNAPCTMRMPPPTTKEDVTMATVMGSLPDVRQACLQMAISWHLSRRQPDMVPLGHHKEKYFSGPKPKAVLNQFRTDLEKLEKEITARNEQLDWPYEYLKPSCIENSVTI
#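 Hydroperoxide product was detected by ferrous iron/xylenol orange as the 573 to 405 nm absorbance ratio. Arachidonic acid at 40 uM (final) was turned over for 30 min at room temperature by 150 nM human 12hLO, pH 7.0 Hepes buffer, after 15 min compound preincubation.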
# DT40 TDP1 CPT = DT40-hTDP1 cell growth loss with CPT. chicken DT40 Tdp1-/-;hTDP1 cells + 20 nM CPT, ATP luminescence, 48 h. Potency, µM (highest dose often 46.2 µM), actives largely listed as inhibitors. 420,000 tested, 12% active. AID 686979; further: nearly all actives have a fitted effect of over 55% in size
#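 Cell growth measured by CellTiter-Glo luminescence after a minimum 48 h, 37 C compound exposure with 20 nM CPT in Tdp1-knockout DT40 cells stably expressing hTDP1, seeded 400/well; qHTS titration format.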
# Hits are given with their value; i = inactive; ? = inconclusive; nt = no result shown; [ ] = dose if it differs, or a comment. Unless noted, the call rests on the fitted dose curve; in most records, active means well fitted curve in the direction sought with a large enough effect; inconclusive means small, poorly fitted or top-dose-only effect, or another doubt; inactive means no such curve, though single readings can be large; an effect the other way counts as inactive or inconclusive.
SMILES,HT1080-NT tox,HT1080 IDH1KD tx,TDP1 cell noCPT,IL-1B inflam inh,12-LOX inh,DT40 TDP1 CPT
C=C[C@]1(C)C[C@@H](OC(=O)CSCCN(CC)CC)[C@]2(C)[C@H](C)CC[C@]3(CCC(=O)[C@H]32)[C@@H](C)[C@@H]1O,nt,nt,3µM,nt,nt,7.5µM
O=C(Nc1ccccc1Cl)C1CCN(Cc2cnn(-c3ccccc3)c2-n2cccc2)CC1,i,?,23.1µM,i,i,16.4µM
Cc1cc(NC(=O)c2cn(C3CCCCC3)c(=O)c3c2c2ccccc2n3C)no1,i,i,23.1µM,i,i,?
Cc1ccc(CN2CCSc3ccc(C(=O)NCCCN4CCOCC4)cc32)cc1,i,?,?,-51.0,?,20.6µM
Cn1nc([N+](=O)[O-])c(C(C#N)c2nc3ccccc3n2C)c(Cl)c1=O (stereo unspecified),i,i,23.1µM,i,i,?
COc1cccc(C2=C(C(C)=O)Sc3nnc(-c4ccc(Cl)cc4)n3N2C(C)=O)c1,nt,nt,nt,nt,i,nt
Cc1cccc2c1NC(=O)C21N2CCCC2C(C(=O)c2ccc3ccccc3c2)C12C(=O)Nc1ccccc12 (stereo unspecified),i,i,25.9µM,i,nt,?
CN1CCCN(C(=O)c2cn3ccnc(-c4ccccc4)c3n2)CC1,nt,nt,nt,nt,i,nt
CCC1c2nccn2CCCN1C(=O)CCc1ccc(OC)c(OC)c1 (stereo unspecified),nt,nt,nt,nt,i,nt
Cc1ccc(C(=O)Nc2nnc(-c3ccncc3)o2)cc1,i,i,?,i,i,?
CCc1cccc(C)c1NC(=O)CSc1nnc(CCCOc2ccc(Cl)cc2Cl)n1C,i,?,14.6µM,i,i,23.1µM
Cc1ccc(CN2CCC[C@]3(N[C@H](c4ccc(C(F)(F)F)cc4)[C@@H]4C(=O)N(C)C(=O)[C@@H]43)C2=O)cc1,i,i,?,i,?,?
CCOC(=O)c1scc(-c2ccc(C)cc2)c1S(=O)(=O)Nc1cccc(CC)c1,nt,nt,13µM,nt,i,12µM
Cc1ccc(NC(=O)c2ccc3ccccc3n2)c(Cl)c1,nt,nt,nt,nt,i,nt
COc1cccc(-c2cc(N3C(=O)Nc4ccccc4N3O)n[nH]2)c1,i,i,i,i,?,i
Cc1cc2nc(-c3cccc(NC(=O)c4cc([N+](=O)[O-])ccc4N4CCOCC4)c3)oc2cc1C,nt,nt,nt,nt,i,nt
CC(C)N(C(=O)c1ccccc1-c1ccccc1)C(C)C,i,i,18µM,i,i,?
CN(C(=O)/C=C/c1ccccc1)C1CCCCC1,i,i,i,-51,i,i
Nc1nnnn1Cc1nnc(SCc2ccccc2F)n1-c1ccccc1,nt,nt,nt,nt,i,nt
CCN1C(=O)C(=O)c2cc(C)ccc21,i,i,5.8µM,i,i,4.6µM
CC(=O)C1=C(c2ccc(C)cc2)N(C(C)=O)n2c(nnc2C2CCCCC2)S1,nt,nt,?,nt,i,?
NC(=O)c1ccccc1N/C=C/C(=O)c1ccc(F)cc1,i,i,14.6µM,i,i,?
O=S(=O)(NCc1nc2cccnc2n1Cc1ccccc1)c1ccc2c(c1)CCCC2,nt,nt,20.6µM,nt,i,?
CCOc1ccccc1C1CC(=O)Nc2cc(C)c(C)cc21 (stereo unspecified),?,15µM,4.1µM,i,i,2.6µM
COc1ccc2[nH]cc(CCNc3cc(-c4ccccc4Cl)ncn3)c2c1,nt,nt,3.66µM,nt,15.8µM,?
SMILES,HT1080-NT tox,HT1080 IDH1KD tx,TDP1 cell noCPT,IL-1B inflam inh,12-LOX inh,DT40 TDP1 CPT
O=C(NCc1cccc(F)c1)C1CCN(C(=O)c2ncn3c2COC(c2ccccc2)C3)CC1 (stereo unspecified),nt,nt,nt,nt,i,nt
C#CCNC(=O)C1CCc2nnc(CNC(=O)c3ccc(Cl)cc3Cl)n21 (stereo unspecified),nt,nt,nt,nt,i[6.33 µM],nt
COc1cc2cc(C(=O)NCC(=O)Nc3ncc(C)s3)n(C)c2c(OC)c1OC,nt,nt,nt,nt,i,nt
COc1cc(Nc2nc3c(S(=O)(=O)c4cccc(Cl)c4)nnn3c3ccsc23)cc(OC)c1,nt,nt,7.3µM,nt,i,9.2µM
CCN1CCN(S(=O)(=O)c2ccc(Oc3ccccc3OC)cc2)CC1,i,i,23.1µM,i,?,i
COc1ccc(C2c3ccc4ccccc4c3Oc3ncn(CCN4CCOCC4)c(=N)c32)cc1OC (stereo unspecified),i,i,15µM,-52,?,18µM
